The inhibition is the change of the read-out against control, counted positive when it falls.

The results in this text go back to PubChem BioAssay AID463188 (University of Pittsburgh Molecular Library Screening Center, 2010).

Screen size: about 1,300 compounds; about 360 (28%) were called active.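 How the source made its calls: active means average inhibition of at least 50%, with Z-scores no higher than 3 in both the phospho-tyrosine peptide and fluorescence counterscreens; inactive means the rest.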 The sample as a whole holds a higher share of actives than the screen did.

A short description of experiment [1]: Nef-activated Hck kinase blockers, duplicate retest – biochemical, Z-Lyte FRET, 384-well, p-Tyr peptide counterscreen, confirmation (AID 463188). Particulars: Recombinant Hck-YEEI:Nef, Z-Lyte FRET kinase assay; measured here: p-Tyr peptide counterscreen; at 10 µM. In general terms: Counterscreens check selectivity or assay interference.
Experiment [2] addresses Tyrosine-protein kinase HCK (Homo sapiens) (UniProt P08631). Described as above. Particulars: Recombinant Hck-YEEI:Nef, Z-Lyte FRET kinase assay; at 10 µM; stronger effect = higher value.

Tyrosine-protein kinase HCK (Homo sapiens), sequence (P08631 whole entry, looked up): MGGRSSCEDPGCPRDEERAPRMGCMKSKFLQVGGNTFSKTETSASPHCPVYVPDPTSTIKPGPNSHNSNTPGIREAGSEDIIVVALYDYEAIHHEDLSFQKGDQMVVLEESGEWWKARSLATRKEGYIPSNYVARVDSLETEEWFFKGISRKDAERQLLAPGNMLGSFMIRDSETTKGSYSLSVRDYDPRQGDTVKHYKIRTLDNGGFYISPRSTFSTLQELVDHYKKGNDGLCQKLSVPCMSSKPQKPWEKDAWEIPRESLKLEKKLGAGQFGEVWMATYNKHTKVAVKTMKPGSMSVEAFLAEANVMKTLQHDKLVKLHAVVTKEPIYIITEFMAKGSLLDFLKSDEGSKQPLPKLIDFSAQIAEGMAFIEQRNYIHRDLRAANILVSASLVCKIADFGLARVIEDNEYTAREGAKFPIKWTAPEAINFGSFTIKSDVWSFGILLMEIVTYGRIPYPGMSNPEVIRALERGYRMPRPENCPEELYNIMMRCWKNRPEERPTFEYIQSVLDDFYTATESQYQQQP

`O=C1NC(=O)N(Cc2ccco2)C(=O)/C1=C\c1ccc(-c2ccc(F)cc2)o1`: the z-score in experiment [1] turned out to be 0.915. Moreover, the inhibition in experiment [2] was 68.2% (active).
Taken in the same sequence, the figures for `COc1cc(Cn2c(N)c(C(=O)NCc3ccco3)c3nc4ccccc4nc32)cc(OC)c1OC` were 25.8 and 46.4% (inactive).
